MT1-MMP txn act = activates MT1-MMP transcription. HT1080 MT1-MMP promoter luciferase reporter, luminescence, overnight; hits give high values. activation factor at 10 µM. hit rate 0.16% among 86,000. AID 750;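 active = activation factor of at least 2 for MT1-MMP transcription at 10 µM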
FXIIa inh mix = blocks human factor XIIa in pooled compound mixtures | purified FXIIa, fluorogenic substrate | inhibition, % at 5 µM | P00748 | hit rate 0.2% among 62,000;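 also: 0% = enzyme without compound and 100% = no enzyme blank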
FXIa mix inh = factor XIa (human) inhibition, mixture screen. purified FXIa, fluorogenic substrate, pooled mixtures. inhibition, % at 5 µM. hit rate 0.19% among 62,000. AID 680;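 also: each value is inhibition by a whole ten-compound pool holding the compound; 0% = enzyme with no mixture and 100% = wells lacking enzyme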
HER2 expr 66K = lowers expression of human Her2 kinase. P04626. SKBR-3 HER2 protein level, AlphaScreen, 18-24 h; hits give low values. HER2 level % of control, % at 10 µM. hit rate 0.69% among 65,000. AID 645;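 active = HER2 level under 5% of the carrier-only control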;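 also: 100% = DMSO carrier and 0% = 500 nM PU-H71 HSP90 inhibitor; lower value means stronger loss of Her2 protein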
An asterisk follows results filed as active; x = no result shown. A selection: hits, their analogues and other compounds. The true share with any hit is near 0.88%. Rule as the data show it, unless noted: active = inhibition above about 20% (passing the limit was not always enough); inactive = the rest.

SMILES	MT1-MMP txn act	FXIIa inh mix	FXIa mix inh	HER2 expr 66K
COc1ccc(-c2nc3c(Br)c(N)c(Br)cc3o2)cc1	1.7	x	x	65
COC(=O)[C@@]1(Cc2ccc(F)cc2)[C@H]2c3cc(C(=O)N(C)C)n(CCc4ccc(O)c(O)c4)c3C[C@H]2CN1C(=O)c1ccccc1	1.1	x	x	x
COC(=O)[C@@]1(Cc2ccc(OC)cc2)[C@H]2c3cc(C(=O)N4CCCC4)n(Cc4ccc(C)c(F)c4F)c3C[C@H]2CN1C(=O)c1ccccc1	1	x	x	x
Cc1nc2nc(-c3ccco3)nn2c(C)c1Cl	1.3	-1	-8	-8.6*
CCOC(=O)N1CCC(N2C(=O)c3cc(C(=O)NC4CCCCC4)ccc3C2O)CC1 (configuration not stated)	1	3	25*	68
CCOC(=O)c1c(NC(=O)CSc2n[nH]c(N)n2)sc(CC)c1C	1.1	10	2	-33*
CCOC(=O)Cc1csc(NC(=O)COc2ccc3ccccc3c2)n1	1.1	x	x	x
CCn1c(SCC(=O)N2CCOCC2)nc2oc3c(Cl)cc(Cl)cc3c(=O)c2c1=O	1.1	-1	4	-1.7*
Cc1nc2ccccc2n1CCc1nc2c3ccccc3nc(SCC#N)n2n1	1.1	x	x	x
COC(=O)[C@@]1(Cc2ccccc2)C=C[C@@H](C)N1C	1	x	x	x
CCCOC(=O)CN1C(=O)c2ccccc2C1=O	1.2	-1	8	92
COc1ccc(C)cc1NC(=O)CSc1nnc(-c2ccccn2)n1Cc1ccco1	1.2	4	2	98
CCCCn1c(SCC(=O)NC(C)(C)C)nnc1-c1ccco1	1.2	21*	3	82
c1cnc(-c2nnc3n2CCCCC3)cn1	1.1	2	4	-16*
N#Cc1ccc(-c2ccco2)nc1SCc1ccccc1	1	2	13	-0.7*
COC(=O)c1[nH]c2ccc(C)cc2c1NC(=O)CN1CCCCC1C (configuration not stated)	x	2	2	80
CCOc1ccc(/C(O)=C2\C(=O)C(=O)N(c3cc(C)on3)C2c2ccccc2OC)cc1 (configuration not stated)	1.2	1	-2	-22*
CCn1c(SC)nnc1-c1sc2cc(Cl)ccc2c1Cl	1.1	42*	18	29
C[C@@]1(C(NC(=O)Cc2ccc(C(F)(F)F)cc2)c2ccc(-c3ccccc3)cc2)C[C@H]1C1CCCCC1 (some centres not stated)	1.2	x	x	x
Cc1ccccc1-n1nc2c(c1NC(=O)c1cc3ccccc3oc1=O)CS(=O)(=O)C2	1.1	-2	-9	1.1*
O=C(Nc1ccc(Cl)cc1)Nc1ccc2c(c1)N1CCN=C1S2	1.3	1	-6	-8.2*
COc1ccc(Cl)c(Cn2c(NCc3ccco3)nc3c2c(=O)n(C)c(=O)n3C)c1	x	-2	-1	-26*
CCOc1ccccc1N(CC(=O)N1CCOCC1)S(=O)(=O)c1ccccc1	1.2	12	7	-21*
COC(=O)[C@@]1(Cc2ccc(OC)cc2)[C@H]2c3cc(C(=O)N(C)C)n(CCc4ccccn4)c3C[C@H]2CN1C(=O)c1ccccc1	1.1	x	x	x
O=C(CCn1[nH]c(=O)c2ccccc2c1=O)OC1CCCCC1	1.1	4	21*	-24*
SMILES	MT1-MMP txn act	FXIIa inh mix	FXIa mix inh	HER2 expr 66K
O=C(NCC(=O)N(CCc1ccccc1)C(C(=O)NC1CCCCC1)c1ccncc1)c1ccco1 (configuration not stated)	1.1	-17	13	113
CCOC(=O)C1=C(C)N(CCCC(=O)O)C(=O)NC1c1ccccc1OC(=O)c1ccc(I)cc1 (configuration not stated)	1.1	x	x	x
O=C(CSc1nc2cc(Cl)ccc2s1)c1ccco1	1.4	6	8	-1.4*
CCCCn1c(SCC(=O)N2c3ccccc3CCc3ccccc32)nc2c1c(=O)n(C)c(=O)n2C	1.2	x	x	x
COCCNC(=O)[C@H](C)/C=C/C(NC(=O)OCc1ccccc1)c1ccc(C(=O)OC)cc1 (some centres not stated)	1.1	x	x	x
Clc1cccc2sc(N3CCOCC3)nc12	2.1*	12	-1	96
Oc1ccccc1CNc1cnc2ccccc2c1	2.1*	x	x	x
Cn1c(=O)c2cc(S(=O)(=O)Nc3ccc4c(c3)OCO4)ccc2n(C)c1=O	0.8	-10	1	149
CCOC(=O)N1CCN(CCC(=O)c2ccc(Cl)cc2)CC1	1.1	6	12	-6.8*
COC(=O)c1ccc(C(NC(=O)OCc2ccccc2)/C(I)=C/[C@@H](C)C(=O)NCc2ccncc2)cc1 (some centres not stated)	1	x	x	x
O=C(O)CN1C(=O)CC(Cc2ccc(Cl)cc2)C1=O (configuration not stated)	1.2	3	1	-20*
CCCCn1c(SCC(=O)Nc2cc(NC(=O)c3ccco3)ccc2C)nc2ccccc2c1=O	1.1	-3	4	-16*

Screening data (PubChem BioAssay)
